# Measurements taken from PMC12136788.
# Residue numbers refer to the chain shown, from its start. The full ranking holds about 24,000 sequences; the median of “enrichment r” is about 0.99, and the highest 2% start at about 3.7. This is one part of a sample in which the highest values are shown more often than they occur.
# T1: UNK ZnF1-3 (human, UniProt Q9C0B0 31-174)
# T1 sequence: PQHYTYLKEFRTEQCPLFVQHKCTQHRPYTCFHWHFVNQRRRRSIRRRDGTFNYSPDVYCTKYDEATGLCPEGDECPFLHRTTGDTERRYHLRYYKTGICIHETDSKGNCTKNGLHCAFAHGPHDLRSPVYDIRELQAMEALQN
# B1: chr14:79828021:79828022:+_ENSMUSG00000043881_ENSMUST00000061222|mus_mus|motif|central (ssRNA)
# RNA: GGGAGUUCUACAGUCCGACGAUCAGGAUCAUAGCAGAGCAUGCGCUUACUGUUGACAGCGUAAAGAUAAUUCUGAACCACGGUUAGUUCAAAUGAAUAAAAGGAAUGUGGUACAGGAGCCACCAAUGCCCAUUGGUUCCUCUGCAACAGAGGAUUGAGCAUCA
# B2: chr11:87794696:87794697:-_ENSMUSG00000020483_ENSMUST00000020775|mus_hu|motif|central (ssRNA)
# RNA: GGGAGUUCUACAGUCCGACGAUCGCCUUUUAUUUUGUAUAGGGAAAGAAAGAGAAAAGGGAGAGGUGGGAGAGAUUUCCGGGUGCAAUACAACCAAAAAAUAUUUUUAAAGUCUUGAAAAAUAAACAUAAAGCAGCCUUCUUCCAACAGAGGAUUGAGCAUCA
# B3: chr3:49547525:49547526:-_ENSMUSG00000037892_ENSMUST00000035931|mus_hu|FALSE|FALSE (ssRNA)
# RNA: GGGAGUUCUACAGUCCGACGAUCGUUCUUAUACUAAAAAUAAAAGCAAAAAUAUGAGAUCAUGCACUGGAGACAAAAGCUAAAAAUGAAUAGUUAUAACAAAGAAAGACAAUAUUCCAAAAGAUUAAAAUGUUCAAGUAUUGUCAACAGAGGAUUGAGCAUCA
# B4: chr3:49547525:49547526:-_ENSMUSG00000037892_ENSMUST00000035931|mus_hu|motif|central (ssRNA)
# RNA: B3 RNA with U80G, A81G
# B5: chr1:154935262:154935263:-_ENSG00000160691_ENST00000448116|hu_hu|motif|central (ssRNA)
# RNA: GGGAGUUCUACAGUCCGACGAUCAUUUUGUGCUCAAGAAUAAGCAAUGGAAAAGAAAAUAGGAAAGUAAGUCUACAGCCCGGAAAUAUAUGCAUAUAAAACUUUAAAAGAAUGCAGUUCCAACUCUACAGAUGGUAUGUGGGGCAACAGAGGAUUGAGCAUCA
# B6: chr9:90322654:90322655:+_ENSG00000196730_ENST00000408954|hu_hu|FALSE|FALSE (ssRNA)
# RNA: GGGAGUUCUACAGUCCGACGAUCAAAGAAAAGCGUAUAAGAAAUACACAUUUUGGAUAAAUAUGCACUUUUCUUUUUUAAAGGACAAUCAAUAUAGUAGUUAAAAAAAAUGUCAUUGAAAAGUUAGGAAUUCCAGCAAAAUUACAACAGAGGAUUGAGCAUCA
# B7: chr4:21667751:21667752:+_ENSMUSG00000028252_ENSMUST00000108240|mus_mus|motif|central (ssRNA)
# RNA: GGGAGUUCUACAGUCCGACGAUCUUCUAGUAUAUGAUUCAUCCUGUAAGGAAAUUCCUUUGGAAAAGCAUAUGAAAAUCGGGUUUUUAAUACAGAAGUAGUAGCAGCAAUCAAUCUUGUAUUUGAGACAACACCAAAUUCCUCCAACAGAGGAUUGAGCAUCA
# B8: chr1:154935262:154935263:-_ENSG00000160691_ENST00000448116|hu_hu|FALSE|FALSE (ssRNA)
# RNA: B5 RNA with G81U, G82A
# B9: chr1:163112212:163112213:-_ENSG00000143248_ENST00000313961|hu_hu|hu_hu_hu_mus_False|1_18 (ssRNA)
# RNA: GGGAGUUCUACAGUCCGACGAUCUUUUAUUAUCAGUAAGAGUGAGUUACAUACUAGGCAAAGUAUUGGAUACAAUAAUCAGGAAACAAACACUAUUGGUCCAGAAUUUAAAACUUUUGGGAUAAAUUGCUGGCACAGGAUUUACAACAGAGGAUUGAGCAUCA
# B10: chr3:49547525:49547526:-_ENSMUSG00000037892_ENSMUST00000035931|mus_mus|motif|central (ssRNA)
# RNA: GGGAGUUCUACAGUCCGACGAUCGUUCAUAUGCUAAAAAUACAAGCAAAACUGUGAUAGCAUGCACAAGAGACAAAAGCGGAAGGUGAAUAAUUAUAGCCAAAAAAAGAGAGACAAUGCAGUCGAUACAAAUGUUCAAGUAUGCAACAGAGGAUUGAGCAUCA
# B11: chr20:5919097:5919098:-_ENSG00000089195_ENST00000203001|hu_hu|FALSE|FALSE (ssRNA)
# RNA: GGGAGUUCUACAGUCCGACGAUCGUUCUUAUUCUUGGGAUAUGAAAAAACAAGUAGUAAUGGCAUUUAAAGUUUAAUUACUAACUGUAUAAUGCCUGAGAACAAAAUUCAGAGCAAUUCUCAAAAGGGUUAAGAGUCAGACUCCAACAGAGGAUUGAGCAUCA
# B12: chr5:145543945:145543946:-_ENSG00000133706_ENST00000545646|hu_hu|hu_hu_hu_mus_True|58_98 (ssRNA)
# RNA: GGGAGUUCUACAGUCCGACGAUCCUGAACGGCCAGUGGCGGGAAAUAAUCAAGCCAGUGCUCUGCUUCAGAAAACUUUACUAUCUCGUCAUCAGAGAGCCCAAGGGAUUUCAUAAUGUCCCACUGGUACUUAGAAGAUCCUGCCAACAGAGGAUUGAGCAUCA
# B13: chrX:20248820:20248821:+_ENSMUSG00000001924_ENSMUST00000001989|mus_mus|mus_mus_mus_hu_True|78_78 (ssRNA)
# RNA: GGGAGUUCUACAGUCCGACGAUCGGCGAAGUCCGUCACCACAAAGUCAGGUUCUGCCAGUGAUGCUACCAAGGAUUUAAAGCUAAUCUUCUUAGGUACUUUGACCUGACUGACGAUGCCUCCACGGAUGUAGUCGGAGAAGUUCAACAGAGGAUUGAGCAUCA
# B14: chr1:66480114:66480115:+_ENSMUSG00000015222_ENSMUST00000024639|mus_hu|mus_mus_mus_hu_True|28_28 (ssRNA)
# RNA: GGGAGUUCUACAGUCCGACGAUCUGGCCUGUGGCGGAUGUUCUUCAGAGAGCCACAUUUGGAUGUCACAUGGCUUAGGUCUAUUUUCUUGGUAACAAUUUGUACCUGACCCCCCUUAGGCUGGUAUUUGAUGUUGUCUGUUGACAACAGAGGAUUGAGCAUCA
# B15: chrX:100668055:100668056:+_ENSG00000126945_ENST00000316594|hu_mus|FALSE|FALSE (ssRNA)
# RNA: GGGAGUUCUACAGUCCGACGAUCGAGCUCUACAUAGCUAUGAUCAUAAGCUCCUCCACUUGUCCCUGCGGUAGAAUUCAAGAAGAGCUCCACAUAUCUGUGUUGCAUAUUUGCUUUAUCUUUUGCCAUAGCUGCCACAGCGUCCAACAGAGGAUUGAGCAUCA
# B16: chr12:118471567:118471568:-_ENSG00000176871_ENST00000315436|hu_hu|motif|central (ssRNA)
# RNA: GGGAGUUCUACAGUCCGACGAUCGCACUUGGCCAACAUCGAAGCAACUCUGACCACAGCAGGAGAGAACUUGAACCAAUGCGGCCACUGCAUCAGAAACACAAGGAUAGGUACUAGGCAGAAGCCAUCGUUCCCAGCGGAGGGCAACAGAGGAUUGAGCAUCA
# B17: chr5:128448638:128448639:+_ENSG00000066583_ENST00000173527|hu_mus|hu_hu_hu_mus_False|18_48 (ssRNA)
# RNA: GGGAGUUCUACAGUCCGACGAUCGGCACUCGCCUUAAUUAGGUUCUGAAUUUCCUUGAACUUCGGGUGGUCUUUGUCAGCCACCAGCUGAAGCAGAACAGCCUCACUAGUGGUCACUAUGAUCCCGGUGCGGGCAAGACGCUCCAACAGAGGAUUGAGCAUCA
# B18: chr1:157160411:157160412:-_ENSMUSG00000026469_ENSMUST00000027741|mus_mus|motif|central (ssRNA)
# RNA: GGGAGUUCUACAGUCCGACGAUCGAAUUCAAUCAGAAGAAAGCCACCCCGAUAGAUUCUUAUCAAGGGCCAUACAGUUCGGUCUGUUUCAAGUUUAAAUACAGCUGCAAACACAAGGGUAAUAUUCAGCACAAUGAAUAUUCCCAACAGAGGAUUGAGCAUCA
# B19: chr1:157160411:157160412:-_ENSMUSG00000026469_ENSMUST00000027741|mus_mus|FALSE|FALSE (ssRNA)
# RNA: B18 RNA with G80U, G81A
# B20: chr16:68260615:68260616:+_ENSG00000072736_ENST00000346183|hu_hu|FALSE|FALSE (ssRNA)
# RNA: GGGAGUUCUACAGUCCGACGAUCGAAACAAGAGAGCCUGCUGCAUUCACACUCAAAGCACCCAUCAUAUAAAAGUAUCCUAGUUAAAUAUAAAAAGCAAAGUUCAUUUCCCCAAAGCUCAAACAGCCUAUGCUGCUCCUGUUCCAACAGAGGAUUGAGCAUCA
# B21: chr15:103023242:103023243:-_ENSMUSG00000009575_ENSMUST00000118152|mus_mus|FALSE|FALSE (ssRNA)
# RNA: GGGAGUUCUACAGUCCGACGAUCAACUAGCAGCAUUGAUGAGGGGUUAAGGGAUUGGGGACAGAAACUCACCAAGGUCACUAAGUACUUCCAAACUUGGAAGUAGCUCAGUGAGGGCUAAAAAAACUUCGACUGAAGGUAUCCCAACAGAGGAUUGAGCAUCA
# B22: chr14:67424093:67424094:-_ENSMUSG00000022048_ENSMUST00000022629|mus_mus|motif|central (ssRNA)
# RNA: GGGAGUUCUACAGUCCGACGAUCGGAGACCGAGUGCAGGGGGCCCAAGAGGAAGCCCCAGGAACUGGCUGCCCACAGCAACGGUCACAGGCUCUUUAAAAAAAAAAAAAAUGGAAGAAAGGAAGUCUCAGAAUGUCCUCAGGUCAACAGAGGAUUGAGCAUCA
# B23: 72187872_72187992_6815_3pUTR_ENSG00000148730_ENST00000373218|human|control|control (ssRNA)
# RNA: GGGAGUUCUACAGUCCGACGAUCGAGUGUCCUCUGGGCUCUUCAAGACACCUUCUUUAAGGUUUACCCCUGGAGUAGCAGAGGGUCUCCUCACCCAGGUGGAAAGAGAUGGGCUCCAUCUGCAGAUGAAGGAAAGGCACUGGCCAACAGAGGAUUGAGCAUCA
# B24: chr14:67424093:67424094:-_ENSMUSG00000022048_ENSMUST00000022629|mus_mus|FALSE|FALSE (ssRNA)
# RNA: B22 RNA with G82U, G83A
# B25: chr17:35975164:35975165:-_ENSMUSG00000001525_ENSMUST00000001566|mus_hu|FALSE|FALSE (ssRNA)
# RNA: GGGAGUUCUACAGUCCGACGAUCGGAAUGCGCCCCAGAGGCUGGAGCAGCGAGGUGCAAACGCGACGGCAGGAAGGUUCUGAGAGGGAGAAAGGAGAGGGGAGGGCGCGGAGGGAAAGCAGGCUGGGCGGGGCGCGCGUGCGCCAACAGAGGAUUGAGCAUCA
# B26: chr5:145543945:145543946:-_ENSG00000133706_ENST00000545646|hu_hu|hu_hu_hu_mus_True|48_48 (ssRNA)
# RNA: B12 RNA with C39U, U78C, C84G, G87U, G96C
# B27: chr1:26230221:26230222:-_ENSG00000117632_ENST00000374291|hu_mus|FALSE|FALSE (ssRNA)
# RNA: GGGAGUUCUACAGUCCGACGAUCCUGGAUUUCCUCCAGGGAAAGGUCCUUCUUCUUUGGGGGGGAAAGGGGGAAAUCGGGGACAGAUUCUUUUGACCGAGGGCUGAGAAUCAGCUCAAAAGCCUGGCCUGAAGCGCGCUUCUCCAACAGAGGAUUGAGCAUCA
# Biological target: T1, UNK ZnF1-3
# Assay: nsRBNS (natural sequence RNA bind-n-seq); RBNS binding buffer (assumed for nsRBNS): 25 mM Tris pH 7.5, 150 mM KCl, 3 mM MgCl2, 0.01% Triton X-100, 500 ug/ml BSA, 20 U/ml SUPERase-In, 4 C; UNK is unkempt and MSI1 is Musashi-1; names of the RNAs are library labels; protein concentration not given here; high values mean tight binding
row,Binder,binding signal
1,B1,1.02 enrichment R
2,B2,3.42 enrichment R
3,B3,4.56 enrichment R
4,B4,3.95 enrichment R
5,B5,3.69 enrichment R
6,B6,8.3 enrichment R
7,B7,0.985 enrichment R
8,B8,3.55 enrichment R
9,B9,1.27 enrichment R
10,B10,1.91 enrichment R
11,B11,0.585 enrichment R
12,B12,1.23 enrichment R
13,B13,0.842 enrichment R
14,B14,0.629 enrichment R
15,B15,1 enrichment R
16,B16,1.61 enrichment R
17,B17,0.517 enrichment R
18,B18,0.944 enrichment R
19,B19,0.961 enrichment R
20,B20,4.02 enrichment R
21,B21,1.71 enrichment R
22,B22,4.34 enrichment R
23,B23,1.96 enrichment R
24,B24,3.82 enrichment R
25,B25,2.69 enrichment R
26,B26,1.07 enrichment R
27,B27,0.676 enrichment R
